Results on 19 molecules are retold here after PubChem BioAssay (EPA / NIEHS).

One assay concerns DIO2 (gene 1734). In words: CCTE_GLTED_hDIO2: CCTE's human Deiodinase 2 (DIO2) Inhibition Assay, Great Lakes Toxicology and Ecology Division (GLTED) Lab (AID 2284050; active = hit-call score of the fitted dose curve at least 0.9, where 1 is the maximum). In short, it runs like this: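 Readout: absorbance from Sandell-Kolthoff detection of free iodide released by human DIO2 during a 3 h incubation with chemical. Cell-free format, n=3; activity fitted relative to DMSO negative control.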

The test system of the next assay is DIO3 (gene 1735). In words: CCTE_GLTED_hDIO3: CCTE's human Deiodinase 3 (DIO3) Inhibition Assay, Great Lakes Toxicology and Ecology Division (GLTED) Lab (AID 2284055; active = hit-call score of the fitted dose curve at least 0.9, where 1 is the maximum;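 for AC50: potency is for inhibition seen as loss of released iodide signal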). The gist of the method: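 hDIO3 (adenovirus-expressed) + test chemical, 3 h incubation; free iodide quantified by Sandell-Kolthoff reaction, absorbance read-out. DMSO negative control, n=3.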
A short description of assay [1]: CCTE_Shafer_MEA_acute_AB: CCTE's Alamar Blue Assay for Cytotoxicity in the Neural Acute Assay, Shafer Lab (AID 2284069; active = hit-call score of the fitted dose curve at least 0.9, where 1 is the maximum;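 note: active compounds lower the viability signal compared with DMSO wells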). In short, it runs like this:
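Cytotoxicity endpoint for acute MEA exposures of primary rat cortical neurons on day 13 or 15. Resazurin reduction is read fluorescently at 544/590 nm, with DMSO as the negative-control baseline.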
On the technique in general: Alamar Blue is a resazurin reagent that responds to reducing activity.

The nature of assay [2]: CCTE_Shafer_MEA_acute_LDH: CCTE's Lactate Dehydrogenase Assay for Cytotoxicity in the Neural Acute Assay, Shafer Lab (AID 2284086; active = hit-call score of the fitted dose curve at least 0.9, where 1 is the maximum;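 note: active means LDH release rises above DMSO vehicle level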). The gist of the method: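 LDH absorbance at 490 nm in medium taken right after 40-min compound exposure; rat primary cortical neuron networks on MEA plates, days post-plating 13 or 15. Increase over DMSO baseline scored as cytotoxicity.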
The nature of assay [3]: CCTE_Shafer_MEA_dev_interburst_interval_mean: CCTE's Neural Network Formation Assay for Mean Interburst Interval, Shafer Lab (AID 2284046).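 Note: well-mean interburst interval of bursting electrodes as AUC over four recording days; curve fitted for decrease in interburst interval relative to DMSO.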 The gist of the method:
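Network formation assay in primary rat cortical cultures, exposed from DIV 0 to 12. Mean interburst interval per well, integrated as AUC over four recordings.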

A short description of assay [4]: CCTE_Shafer_MEA_dev_inter_network_spike_interval_mean: CCTE's Neural Network Formation Assay for Mean Inter-network Spike Interval, Shafer Lab (AID 2284047).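 For AC50: potency for a decrease in mean inter-network spike interval below DMSO.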 In short, it runs like this:
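Compound was given at plating to primary rat cortical neurons and renewed with full medium changes on DIV 5 and 9. Extracellular activity was recorded on days 5, 7, 9, 12; AUC values were fitted for loss relative to DMSO control.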

Assay [5] is described as follows: CCTE_Shafer_MEA_dev_network_spike_number: CCTE's Neural Network Formation Assay for Number of Network Spikes, Shafer Lab (AID 2284048).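 For AC50: fit as a loss of signal meaning fewer network spikes than DMSO.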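 Note: synchronized bursts across electrodes counted on days 5 7 9 12 and integrated as AUC.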 In short, it runs like this:
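Extracellular recordings from 16-electrode wells track network formation in rat cortical cultures under continuous treatment from plating. The endpoint is network spike number, expressed as AUC across DIV 5–12 relative to DMSO vehicle.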

Assay [6] is described as follows: CCTE_Shafer_MEA_dev_network_spike_peak: CCTE's Neural Network Formation Assay for Mean Number of Electrodes in Network Spike, Shafer Lab (AID 2284049).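 For AC50: fitted for loss of signal meaning fewer electrodes in network spikes than DMSO.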 In short, it runs like this:
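Continuous 12-day exposure of rat cortical cultures, starting at plating, on MEA plates. Endpoint: electrodes participating in network-spike peaks, AUC across DIV 5–12, DMSO as negative control.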

A short description of assay [7]: CCTE_Shafer_MEA_dev_spike_duration_mean: CCTE's Neural Network Formation Assay for Mean Spike Duration, Shafer Lab (AID 2284051).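 For AC50: potency for a decrease in mean network spike duration versus DMSO.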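 Note: mean network spike duration pooled as area under curve over DIV 5 to 12 recordings.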 The gist of the method:
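With DMSO as baseline, loss of mean network spike duration was scored from extracellular recordings of rat cortical neurons on MEA plates. Exposure spanned plating to DIV 12; the four recording days were collapsed into one AUC value.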

The nature of assay [8]: CCTE_Shafer_MEA_dev_network_spike_duration_std: CCTE's Neural Network Formation Assay for Standard Deviation of Network Spike Duration, Shafer Lab (AID 2284052).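 Note: area under curve of spike duration SD across recording days 5 to 12; hits are decreases in network spike duration SD versus DMSO vehicle.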 In short, it runs like this: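 Developing networks of rat cortical neurons were exposed over twelve days in vitro on 48-well MEA plates. Trapezoidal AUC of recordings (DIV 5–12) was analysed for signal loss relative to DMSO vehicle.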

The nature of assay [9]: CCTE_Shafer_MEA_dev_per_network_spike_spike_number_mean: CCTE's Neural Network Formation Assay for Mean Number of Spikes in a Network Spike, Shafer Lab (AID 2284053). The gist of the method:
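First, rat cortical cells (1.5 x 10^5/well) were seeded onto MEA wells; second, dosing began at plating and was refreshed on DIV 5 and 9; finally, network-spike spike counts across DIV 5–12 were summarized as AUC.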

Assay [10] in a line: CCTE_Shafer_MEA_dev_per_network_spike_spike_percent: CCTE's Neural Network Formation Assay for Percent of Spikes in a Network Spike, Shafer Lab (AID 2284054). The gist of the method:
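Developing networks of rat cortical neurons are dosed at day 0 and recorded extracellularly four times up to day 12. The endpoint is the area under the curve of percent spikes in network spikes, fitted in the negative direction relative to DMSO.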

Assay [11] can be described thus: CCTE_Shafer_MEA_dev_LDH: CCTE's Lactate Dehydrogenase Assay for Cytotoxicity in the Neural Network Formation Assay, Shafer Lab (AID 2284068; active = hit-call score of the fitted dose curve at least 0.9, where 1 is the maximum;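 note: exposure for twelve days from plating with re-dosing on DIV 5 and 9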). The gist of the method: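 Developing rat cortical networks on MEA plates are exposed to compound for 12 days from plating. LDH activity is measured spectrophotometrically, with DMSO as baseline.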
Assay [12] is described as follows: CCTE_Shafer_MEA_dev_mutual_information_norm: CCTE's Neural Network Formation Assay for Mutual Information Normalization, Shafer Lab (AID 2284091).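 For AC50: mutual information between electrodes summarised as area under curve across four recording days; potency is for a decrease in mutual information relative to DMSO.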 In short, it runs like this:
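Exposure of primary rat cortical neurons began at plating and ran to DIV 12, with full media and treatment renewal after DIV 5 and 9 recordings. Mutual information AUC (DIV 5–12) was analysed for loss versus DMSO.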

Assay [13] is described as follows: CCTE_Shafer_MEA_dev_correlation_coefficient_mean: CCTE's Neural Network Formation Assay for Mean Correlation Coefficient, Shafer Lab (AID 2284093).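 For AC50: well mean pairwise spike train correlation integrated as AUC over recording days 5 to 12; potency fitted for loss of correlation relative to DMSO vehicle wells.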 In short, it runs like this: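 Extracellular firing from rat cortical networks on 48-well MEAs, DMSO-referenced, negative fitting direction. Compound present from plating to DIV12; mean pairwise correlation per well integrated over DIV5–12 recordings by trapezoidal AUC.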

A short description of assay [14]: UKN2_HCS_IMR90_neural_migration: University of Konstanz (UKN) Leist Lab Neural Crest Cell Migration Assay in human induced IMR90 Pluripotent Stem Cells (UKN2) (AID 2284204). Particulars: actives raise or lower the signal. The gist of the method:
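Using a 96-well stopper format with PLO/laminin/fibronectin coating, neural crest cells from iPSC migrate in cytokine-supplemented N2-S medium; after 24 h, chemicals are applied for a further 24 h, then cells are imaged after dye staining.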

The nature of assay [15]: CCTE_Shafer_MEA_dev_AB: CCTE's Alamar Blue Assay for Cytotoxicity in the Neural Network Formation Assay, Shafer Lab (AID 2284083; active = hit-call score of the fitted dose curve at least 0.9, where 1 is the maximum;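 note: resazurin reduction fluorescence as viability of cultured neurons; twelve days of exposure from plating with re-dosing on DIV 5 and 9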). The gist of the method:
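Cytotoxicity companion to the developmental MEA: primary rat cortical neurons, 12-day exposure starting day 0, compound refreshed DIV 5 and 9; resazurin fluorescence, fitted against DMSO vehicle.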

Assay [16] is described as follows: UKN5_HCS_SBAD2_cell_viability: Viability Assessment in the University of Konstanz (UKN) Leist Lab Neurite Outgrowth Assay in human iPSC-derived immature Dorsal Root Ganglia Neurons (UKN5) (AID 2284056). In short, it runs like this:
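iPSC-derived immature peripheral neurons (SBAD2) seeded on Matrigel with CHIR99021, SU5402 and DAPT, dosed 1 h later for 24 h. Viability from Hoechst H-33342 and calcein-AM live staining, high-content imaging; bidirectional fit versus DMSO.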

Assay [17] in a line: UKN5_HCS_SBAD2_neurite_outgrowth: University of Konstanz (UKN) Leist Lab Neurite Outgrowth Assay in human iPSC-derived immature Dorsal Root Ganglia Neurons (UKN5) (AID 2284070). The conditions noted are these: actives raise or lower the signal. In short, it runs like this: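 Cryopreserved SBAD2 peripheral neurons were seeded at 100.000 cells/cm2 in N2-S/KSR medium containing CHIR99021, SU5402 and DAPT, then exposed to compounds for 24 h. Neurite area from calcein-AM high-content imaging was fitted bidirectionally against DMSO.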

The nature of assay [18]: UKN4_HCS_LUHMES_neurite_outgrowth: University of Konstanz (UKN) Leist Lab Neurite Outgrowth Assay in human LUHMES cells (UKN4) (AID 2284206). Particulars: actives raise or lower the signal. The gist of the method:
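Read-out: calcein-AM neurite area by high-content fluorescence imaging, with Hoechst H-33342 viability counterstain, after 24 h chemical exposure of day-2 differentiated LUHMES cells. Activity fitted bidirectionally against DMSO baseline.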

Where “and” joins values, the source holds several entries; their conditions need not be identical. Equal entries are not always repeated. Inconclusive results are not listed. Some structures have more than one record in an assay (separate samples or runs), and their calls can disagree. Calls of active or inactive are those of the source. Rule for the calls, unless noted: active = hit-call score of the fitted dose curve at least 0.9, where 1 is the maximum; inactive = score below 0.9.

The term AC50 denotes the concentration at which the activity in the assay is half-maximal. Regarding `CC(=O)OC/C=C(C)/C=C/C=C(C)/C=C/C1=C(C)CCCC1(C)C`, the AC50 with DIO2 (gene 1734) is 52.6 µM (active); in the assay with DIO3 (gene 1735), 37.8 µM (active).
The like results for `CCCCC/C=C\C=C\C(=O)OCC` were, in that order, 44.2 µM (active) and 26.6 µM (active).
For the molecule `O=C(c1ccc(OCCN2CCCCC2)cc1)c1c(-c2ccc(O)cc2)sc2cc(O)ccc12`, in the assay with DIO2 (gene 1734), the AC50 is 99.1 µM (active). Besides, the result in assay [1] and in assay [2] was inactive.
In the case of `c1ccc2scnc2c1`, the molecule was called inactive in assay [3], in assay [4], in [5], in assay [6], in [7] and in [8]. Also, the result in assay [9], in [10], in assay [11], in [12], in assay [13] and in assay [14] was inactive.
Regarding `CC(C)(CO)CO`, the molecule was called inactive in [1] and in assay [2].
For `C[C@]12CC[C@@H]3c4ccc(O)cc4CC[C@H]3[C@@H]1CC[C@@H]2O`, the call in assay [3], in assay [4], in [5], in assay [6], in [7] and in [8] was inactive. In addition, the result in assay [9], in assay [10], in assay [11], in assay [15], in assay [12] and in assay [13] was inactive. Also, in assay [15], the AC50 is 6.6 µM (active).
With `CCCO[Si](OCCC)(OCCC)OCCC`, the call in assay [2] was inactive.
For `CC/C(=C(\c1ccccc1)c1ccc(OCCN(C)C)cc1)c1ccccc1`, the AC50 is 1.03 µM (active) in assay [3]; 0.0578 µM (active) in [4]; 1.87 µM (active) in assay [5]; 0.209 µM (active) in assay [6]; 46.5 µM (active) and 46.3 µM (active) in the assay on DIO2 (gene 1734); 0.35 µM (active) in [7]. The AC50 in assay [8] was 0.273 µM (active); in assay [9] it was 0.0668 µM (active); in assay [10] it was 3.89 µM (active); in the assay on DIO3 (gene 1735), 84.2 µM (active); in assay [11] it was 2.87 µM (active); in assay [15], 5 µM (active). Besides, the AC50 in assay [12] is 0.196 µM (active); in [13] it was 3.76 µM (active). Moreover, the molecule was classed as inactive (in the assay on DIO3 (gene 1735); in assay [1]).
Consider `c1ccc(OCCOc2ccccc2)cc1`, for which the molecule was classed as inactive in assay [1] and in assay [2].
For the molecule `N#CCCNCCC#N`, the result in assay [3], in assay [4], in assay [5], in assay [6], in assay [7] and in [8] was inactive. Moreover, the result in assay [9], in assay [10], in [11], in assay [12] and in assay [13] was inactive.
Turning to `CCCCOCCOCCO`, in assay [2], the outcome was inactive.
Consider `CC(C)Cc1ccc(C(C)C(=O)O)cc1` (stereo unspecified), for which the AC50 in assay [3] is 0.962 µM (active); in [6] it was 15 µM (active); in [10], 15 µM (active); in assay [11], 15 µM (active); in assay [15], 2.98 µM (active); in [12], 3.62 µM (active). Also, the result in assay [4], in assay [5], in assay [7], in assay [8], in assay [9] and in assay [16] was inactive. The outcome in assay [17], in assay [13], in [14] and in [18] was inactive.
Turning to `CCCCN(CCO)CCO`, the call in assay [1] was inactive.
Consider `CCn1cc(C(=O)O)c(=O)c2ccc(C)nc21`, for which the molecule was called inactive in assay [2].
For `C=C(C)C(=O)OCCC(C)OC(=O)C(=C)C` (stereo unspecified), the AC50 in the assay on DIO2 (gene 1734) was 49.6 µM (active); with DIO3 (gene 1735) it was 36.9 µM (active).
Consider `N[C@@H](CCC(=O)O)C(=O)O`, for which the molecule was called inactive in assay [3], in [4], in assay [6], in [7], in [8] and in [9]. Moreover, the call in assay [10], in assay [11], in assay [15], in [2], in [12] and in [13] was inactive.
For the molecule `CCCCC(CC)COC(=O)COc1ccc(Cl)cc1C` (stereo unspecified), the molecule was classed as inactive in [3], in assay [4], in [5], in assay [6], in assay [7] and in assay [8]. For the same molecule, the result in assay [9], in [10], in assay [12], in assay [13] and in assay [14] was inactive.
As to `CC(=O)c1ccc(C)cc1`, the result in [2] was inactive.
Take `CCCCCCCCOC(=O)c1ccc(O)cc1`: the half-maximal activity concentration (AC50) in the assay with DIO2 (gene 1734) was 92.9 µM (active); in the assay with DIO3 (gene 1735) it was 30.7 µM (active).
